Laboratory results taken from PubChem BioAssay AID504329 (Southern Research Specialized Biocontainment Screening …, 2011).
The whole screen tested about 340,000 compounds, of which about 1,000 (0.29%) were called active. Cut-off read from the data, not from the text of the source: inconclusive = inhibition above about 27% without an active follow-up result; inactive = below that. A selection follows. Potency and affinity values are given separately.

test: H1N1 influenza NS1A inhibitors, functional cell based assay (AID 504329); conditions: percent inhibition, at 12.5 µM, hits give high values

Row | SMILES | inhibition
1 | C=CCNC(=O)c1onc(CSc2ccc(F)cc2)c1C(=O)NCC=C | 8.73% (inactive)
2 | CCOCCc1nnc(NC(=O)C2CC(=O)N(c3ccc(OCC)cc3)C2)s1 (stereo unspecified) | -1.86% (inactive)
3 | C[C@@H]1CC[C@@]2(O[C@H](CCO)C[C@H](O)[C@H]2O)O1 | -1.57% (inactive)
4 | CCCSc1nc(-c2ccccc2)cc(C(F)(F)F)c1C#N | -2.3% (inactive)
5 | COc1ccc(N2CCN(C(=O)Cc3ncc(C(F)(F)F)cc3Cl)CC2)cc1 | -8.89% (inactive)
6 | O=C(O)c1ccc(NS(=O)(=O)c2ccc3c(c2)C2C=CCC2C(c2ccccc2F)N3)cc1 (stereo unspecified) | 18.1% (inactive)
7 | COc1ccc(NS(=O)(=O)c2ccc3c(c2)[C@H]2C=CC[C@H]2[C@@H](c2ccc(C(=O)O)cc2)N3)cc1 | 24.1% (inactive)
8 | Cn1nnnc1SCC(=O)N1CCc2ccccc21 | -9.92% (inactive)
9 | O=C1/C(=C/c2ccncc2)N2CCC1CC2 | -8.83% (inactive)
10 | CC(C)CC(=O)Nc1nnc(SCC(=O)NCC2CCCO2)s1 (stereo unspecified) | -4.89% (inactive)
11 | CCc1nnc(NS(=O)(=O)c2ccc(N/C=C\C(=O)c3ccc(C)cc3)cc2)s1 | 2.79% (inactive)
12 | COC(=O)c1ccccc1NC(=O)CSc1ncccn1 | -13.4% (inactive)
13 | CC(=O)c1ccc(Nc2nc(C)cc(C)n2)cc1 | 0.38% (inactive)
14 | Cc1cc(C)nc(NN2C(=O)C=CC2=O)n1 | 0.34% (inactive)
15 | Cn1c(SCC(=O)Nc2nccs2)nnc1-c1ccncc1 | 2.71% (inactive)
16 | CCOC(=O)C(C)Oc1cccc2c(=O)n(CC(=O)NCCc3ccccc3)ccc12 (stereo unspecified) | 0.03% (inactive)
17 | CC(C)C(OC(=O)c1cccs1)C(=O)NCc1ccc2c(c1)OCO2 (stereo unspecified) | -1.71% (inactive)
18 | Cc1cccc(NC(=O)c2ccc3nccnc3c2)c1C | 0.36% (inactive)
19 | COc1cc(NC(=O)c2ccccc2F)c(OC)cc1NC(=O)CN1CCCCC1 | -0.03% (inactive)
20 | N/C(=N\OC(=O)Cc1ccccc1)c1ccccn1 | -5.24% (inactive)
21 | N/C(=N\OC(=O)Cc1ccccc1[N+](=O)[O-])c1ccccn1 | -3.44% (inactive)

Row | SMILES | inhibition
22 | Cc1c(OC(C)C(=O)NCC(O)c2ccccc2)ccc2c3c(c(=O)oc12)CCC3 (stereo unspecified) | 3.79% (inactive)
23 | CNC(=O)c1c(NC(=O)c2ccc(S(=O)(=O)N3CCCCC3C)cc2)sc2c1CCN(C)C2 (stereo unspecified) | -4.17% (inactive)
24 | CCc1ccc(Nc2n[n+](-c3ccccc3)c(-c3cccc(Cl)c3Cl)s2)cc1 | -1.96% (inactive)
25 | Fc1ccc(-[n+]2nc(Nc3ccccc3)sc2-c2c3ccccc3cc3ccccc23)cc1 | 10.5% (inactive)
26 | Fc1ccc(-[n+]2nc(Nc3ccccc3)sc2-c2cccc(Cl)c2Cl)cc1 | 1.31% (inactive)
27 | CCc1ccc(Nc2n[n+](-c3ccccc3)c(-c3cccc(C)c3)s2)cc1 | -15% (inactive)
28 | COc1ccc(S(=O)(=O)CCC(=O)N2CC(=O)N(CCc3ccccc3)C(=O)C2)cc1 | -13.4% (inactive)
29 | CSc1ncc(/C=C2/C(=O)NC(=O)N(C)C2=O)cn1 | 6.14% (inactive)
30 | CC1Cc2ccccc2N1C(=O)c1ccc2c(c1)OCO2 (stereo unspecified) | -9.71% (inactive)
31 | CCCOc1cccc(OCC(=O)Nc2nc3ccccc3[nH]2)c1 | -2.2% (inactive)
32 | CN(C)c1ccc(/C=C2\CCC/C(=C\c3ccccc3)C2=O)cc1 | -5.05% (inactive)
33 | CC(C)/C=C1\CC/C(=C\c2ccc(N(C)C)cc2)C1=O | -9.13% (inactive)
34 | O=C1C(=O)N(CCCn2ccnc2)C(c2ccc(Cl)cc2)/C1=C(\O)c1ccc2c(c1)OCCO2 (stereo unspecified) | 4.67% (inactive)
35 | Cc1ccc(SCC(=O)NCCc2ccccc2)cc1 | 4.08% (inactive)
36 | O=C(Nc1ccc2c(c1)OCO2)C1COc2ccccc2O1 (stereo unspecified) | -3.64% (inactive)
37 | O=C(Nc1cc([N+](=O)[O-])c2[nH]c(=O)c3ccccc3c2c1)C(F)(F)F | 1.69% (inactive)
38 | c1ccc(CN2CCC(CNc3ncnc4ccccc34)C2)cc1 (stereo unspecified) | -2.71% (inactive)
39 | O=C(CN1C(=O)CCC1=O)Nc1nc(-c2ccc3ccccc3c2)cs1 | -4.5% (inactive)
40 | O=C(CN1C(=O)C2CCCCC2C1=O)Nc1nc(-c2ccc(F)cc2)cs1 (stereo unspecified) | -0.75% (inactive)
41 | O=C(CN1C(=O)CCC1=O)Nc1nc(-c2cccs2)cs1 | -13.6% (inactive)
42 | CC1(c2ccccc2)NC(=O)N(CC(=O)Nc2nc(-c3ccccn3)cs2)C1=O (stereo unspecified) | 17.7% (inactive)

Row | SMILES | inhibition
43 | O=C(Nc1nc(-c2ccccn2)cs1)C1CC1 | 15.6% (inactive)
44 | O=C(CCN1C(=O)C2CCCCC2C1=O)Nc1nc(-c2ccccc2)cs1 (stereo unspecified) | 12.8% (inactive)
45 | O=C(CC1CC2CCC1C2)Nc1nc(-c2ccccn2)cs1 (stereo unspecified) | -17.9% (inactive)
46 | O=C(Nc1nc(-c2ccccn2)cs1)C1CCCC1 | -0.49% (inactive)
47 | N#Cc1cc(-c2cccc(Cl)c2)c[nH]c1=O | 3.18% (inactive)
48 | Cc1ccc(C(=O)Nc2cccc(C(=O)NCc3ccco3)c2)cc1 | 0.66% (inactive)
49 | COc1ccc(C(=O)NCCSCc2cccc(Cl)c2)cc1OC | -9.42% (inactive)
50 | O=C(CCN1CCN(c2ccc(F)cc2)CC1)Nc1ccc(F)cc1 | 8.96% (inactive)
51 | CC(C)(C)c1cc(C(=O)N2CCc3ccccc32)ccn1 | -21.7% (inactive)
52 | CC(=O)Nc1sc(C)c(C)c1C(=O)OCC(=O)NC(C)c1ccccc1 (stereo unspecified) | -5.54% (inactive)
53 | Cc1ccc(S(=O)(=O)Nc2nc3ccccc3nc2NCC2CCCO2)cc1C (stereo unspecified) | -0.91% (inactive)
54 | O=C1CC(c2ccc(O)cc2)Oc2cc(O)ccc21 (stereo unspecified) | -6.8% (inactive)
55 | O=C(COc1ccccc1)N[C@@H]1c2ccccc2CC[C@H]1OCc1ccccc1 | -3.28% (inactive)
56 | CCN(CC)CCC(c1ccc2c(c1)OCO2)c1c(OC)cc(OC)c2c(-c3ccccc3)cc(=O)oc12 (stereo unspecified) | 15.2% (inactive)
57 | CCN(CC)CCC(c1cc(OC)c(OC)c(OC)c1)c1c(OC)cc(OC)c2c(-c3ccccc3)cc(=O)oc12 (stereo unspecified) | -1.61% (inactive)
58 | COc1ccc(C(CCN2CCCCC2)c2c(OC)cc(OC)c3c(-c4ccccc4)cc(=O)oc23)cc1 (stereo unspecified) | 3.17% (inactive)
59 | COc1cc(OC)c2c(-c3ccccc3)cc(=O)oc2c1C(CCN1CCCC(C)C1)c1ccc2c(c1)OCO2 (stereo unspecified) | 17.6% (inactive)
60 | COc1cc(OC)c2c(-c3ccccc3)cc(=O)oc2c1C(CCN1CCOCC1)c1ccc(N(C)C)cc1 (stereo unspecified) | 9.77% (inactive)
61 | COc1ccc(C(CCN2CCCC(C)C2)c2c(OC)cc(OC)c3c(-c4ccccc4)cc(=O)oc23)cc1 (stereo unspecified) | 10.3% (inactive)
